Compound activity: PubChem BioAssay, The Scripps Research Institute Molecular Screening Center
Hits are enriched below; roughly 2.3% of the tested compounds scored in any of these assays.
M1 antag: antagonists of human M1 muscarinic receptor. CHO-K1 hM1, Fluo-8 calcium fluorescence, ACh EC80 antagonist. inhibition, % at 3 µM. 1.3% of 360,000 active;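 active = percent inhibition above its own plate's cutoff, namely the mean of that plate's compound wells plus 3 SD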;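 note: peak over basal fluorescence ratio during 140 s after agonist addition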
Target sequence (P11229 whole entry, looked up): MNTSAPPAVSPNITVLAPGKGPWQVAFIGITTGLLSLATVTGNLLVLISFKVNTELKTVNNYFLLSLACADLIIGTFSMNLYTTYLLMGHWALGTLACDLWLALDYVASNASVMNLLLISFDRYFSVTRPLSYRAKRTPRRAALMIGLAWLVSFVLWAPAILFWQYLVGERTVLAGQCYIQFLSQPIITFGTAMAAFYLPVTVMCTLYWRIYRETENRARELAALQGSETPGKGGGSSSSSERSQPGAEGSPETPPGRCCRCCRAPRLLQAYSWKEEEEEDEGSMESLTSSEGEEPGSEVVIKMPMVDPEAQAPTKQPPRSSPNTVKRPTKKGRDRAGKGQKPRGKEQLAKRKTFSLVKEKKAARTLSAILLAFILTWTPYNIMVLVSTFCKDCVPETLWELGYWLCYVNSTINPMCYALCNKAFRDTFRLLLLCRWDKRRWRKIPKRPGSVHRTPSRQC
M1 ag parental: M1 agonist counterscreen hit in parental CHO-K1 cells. Fluo-8 calcium fluorescence; scaled to maximal ATP response, vehicle zero. activation, % at 3 µM. 0.48% of 360,000 active. AID 602248; in the data active = activation above about 15%;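 note: untransfected CHO-K1 host cells lacking M1 receptor as counterscreen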
CHRM1 agonist: agonists of human M1 muscarinic receptor | CHO-K1 hM1, Fluo-8 calcium fluorescence, agonist mode; 0% DMSO, 100% acetylcholine EC100 | activation, % at 3 µM | 0.33% of 360,000 active;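 active = activation above the run's mean compound activation plus 3 SD, cut at about 16% in these data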;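 note: peak over basal fluorescence ratio within a 140 s kinetic read after compound addition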
CHO-K1 Ca antag: nonselective inhibitor or artifact in parental CHO-K1 cells | AID 602250 | ATP-induced calcium, Fluo-8 fluorescence | inhibition, % at 3 µM | 0.6% of 360,000 active;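 active = inhibition above a per-plate cutoff, the plate's mean sample inhibition plus 3 SD, cut at about 24% in these data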
CHRM1 PAM: human CHRM1 positive allosteric modulation; P11229; CHO-K1 hM1, Fluo-8 calcium fluorescence, ACh EC20; 0% = ACh EC20, 100% = maximal ACh; activation, % at 3 µM; 0.088% of 360,000 active; AID 588819; in the data active = activation above about 19%, passing the limit was not always enough
CHO-K1 Ca PAM: counter-screen for M1 PAMs: effect in parental CHO-K1 cells; activation, % at 3 µM; AID 602247; ATP EC20, Fluo-8 calcium fluorescence; 0% at ATP EC20, 100% at ATP max; 0.02% of 360,000 active;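 active = activation above the run cutoff, the mean activation of all test compounds plus 3 SD, cut at about 40% in these data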;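 note: peak over basal fluorescence ratio in a 140 s read after ATP addition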
Of the large screens only hits and unclear results are named; the others gave an inactive call.

CCc1cccc(OCC(=O)Nc2ccc(C)c(S(=O)(=O)N3CCCCCC3)c2)c1	M1 antag 46
O=[N+]([O-])c1cccc(OCCCN2CCC(Cc3ccccc3)CC2)c1	M1 antag 77
COc1ccc(C(=O)c2ccccc2O)c(O)c1	CHO-K1 Ca antag 24
Cc1ccc(S(=O)(=O)N2CCCC2)cc1C(=O)NCc1ccccc1CN1CCCC1	none
CCOC(=O)C1CCCN(C(=O)COc2ccc(S(=O)(=O)N3CCOCC3)cc2)C1 (stereo not drawn)	CHRM1 agonist 31
O=C(CCc1ccccc1)NC(NC(=S)Nc1ccc(Cl)cc1)C(Cl)(Cl)Cl (stereo not drawn)	M1 antag 23
CSc1nc2sc3c(c2c(=O)n1C1CCCCC1)CCN(C)C3	M1 antag 29
Cc1nc2c(o1)CCc1ccccc1C2N1CCN(C)CC1 (stereo not drawn)	M1 antag 99
CCN(CC)CCOC(=O)c1ccc(NC(=O)CCCN2C(=O)/C(=C\c3cccs3)SC2=S)cc1	M1 antag 43
O=C(CCN1C(=O)S/C(=C\c2cccs2)C1=O)NC1=NCCS1	none
O=C(COc1ccc(Cl)cc1)NCc1n[nH]c(=O)c2ccccc12	none
Cc1cccc(C(=O)OCC(=O)c2ccc3c(c2)NC(=O)CO3)c1	none
CC1(c2ccc(Cl)cc2)NC(=O)N(CC(=O)Nc2cccnc2Cl)C1=O (stereo not drawn)	M1 ag parental 17, CHRM1 agonist 22
COC(=O)c1cnc(Nc2nc(C(N)Cc3ccccc3)cs2)nc1C(F)(F)F (stereo not drawn)	CHRM1 PAM 26
CCN(CC)c1ccc(CN(C(=O)c2cccs2)C2CCS(=O)(=O)C2)cc1 (stereo not drawn)	none
S=C(Nc1cccc2ccccc12)NN1CCOCC1	none
CCCOc1ccc(CSc2nc3ccccc3[nH]2)cc1	M1 antag 38
CC(C(=O)Nc1cccc([N+](=O)[O-])c1)[n+]1ccccc1 (stereo not drawn)	none
Cn1c(SCC(N)=O)nnc1-c1ccc(S(=O)(=O)N2CCCC2)cc1	none
COc1cccc(CNC(=O)c2ccc(F)c(S(=O)(=O)N3CCCCC3)c2)c1	none
CCn1c(SCC(=O)NC2CCCC2)nnc1-c1cccnc1	none
COc1cc(NC(=O)c2ccc(-c3cnn(C)c3)c3ccoc23)cc(OC)c1OC	none
COc1cc(-c2coc3c(C(=O)NCc4cccc(Cl)c4)cccc23)ccc1O	none
COCCN(CC(=O)Nc1cccc(C)c1C)C(=O)Cn1c(=O)cnc2ccccc21	none
Cc1[nH][nH]c(=O)c1C(c1c(C)[nH][nH]c1=O)c1cn(Cc2ccc(Cl)c(Cl)c2)c2ccccc12	CHRM1 agonist 20.3
CN(/N=C/c1cc(Cl)ccc1O)C1=NS(=O)(=O)c2ccccc21	none
COCc1nc(-c2ccc(-c3ccccc3)nc2OC)no1	none
S=C(NCCc1ccccc1)Nc1ccc(Cl)cc1	none
COc1ccccc1OC(C)C(=O)Nc1nc(-c2ccc(S(=O)(=O)N3CCOCC3)cc2)cs1 (stereo not drawn)	none
CCCCc1ccc(NC(=O)CSc2nc(=O)n(CCN(C)C)c3c2CCC3)cc1	none
Cc1cc(NC(=O)Nc2ccccc2F)ccc1Br	CHO-K1 Ca antag 24.7
COC(=O)c1cc[n+](CC(=O)c2ccccc2)cc1	CHRM1 agonist 30
CN1CCC(N(C)C(=S)Nc2ccc(F)cc2)CC1	none
Cc1ccc(S(=O)(=O)N2CCOCC2)cc1NC(=O)COC(=O)CNC(=O)c1ccc(C(C)(C)C)cc1	none
COc1ccc2oc(C(=O)OCC(=O)NC3(C#N)CCCC3)c(C)c2c1	none
COc1ccc(-n2nc3cc(C)c(NC(C)=O)cc3n2)cc1	CHO-K1 Ca antag 30
C/C(=N\NC(=O)c1ccc(OC2OCCOC2Oc2ccc(C(=O)N/N=C(\C)c3ccncc3)cc2)cc1)c1ccncc1 (stereo not drawn)	none
CCOC(=O)c1sc(NC(=O)CSc2n[nH]c(-c3ccccc3)n2)c(C#N)c1C	CHO-K1 Ca antag 27
CC(=O)c1cccc(NS(=O)(=O)c2ccc(-c3cnc(C4CC4)o3)cc2)c1	M1 antag 32, M1 ag parental 16
CN(C)C(=O)N1CCc2ccc([N+](=O)[O-])cc21	none
CCN(CC)c1ccc(C2C(C(=O)OCCOC)=C(C)NC3=C2C(=O)CCC3)cc1 (stereo not drawn)	none
COc1ccc(-c2cc3c(=O)n(CC(=O)Nc4cccc(Cl)c4)nc(C)n3n2)cc1	none
O=[N+]([O-])c1c(Nc2ccc(O)cc2)cc(Cl)c2nonc12	M1 antag 42, CHO-K1 Ca antag 45
NS(=O)(=O)c1ccc(NC(=S)Nc2ccc(OCc3ccccc3)cc2)cc1	none
CC(=O)Nc1ccc(Sc2ncccc2C(=O)Nc2ccc(OC(F)(F)F)cc2)cn1	M1 antag 64, M1 ag parental 53, CHRM1 agonist 66, CHO-K1 Ca antag 59
COc1ccccc1C(=O)NCCC(=O)NC1CCCC(C)C1C (stereo not drawn)	none
S=C(c1ccc(-c2ccc(Cl)cc2)o1)N1CCCCC1	none
COc1ccc(N=C2C(=O)Nc3ccc(C)c(Br)c32)cc1	CHO-K1 Ca antag 26
O=C(C[n+]1ccc(/C=N/O)cc1)N1CCCCC1	none
CC(C)N(CC#CCC(O)(c1ccccc1)C1CCCC1)CCO (stereo not drawn)	M1 antag 86
CC[C@@H](NS(=O)(=O)c1ccc(C)cc1)C(=O)Oc1ccc2c3c(c(=O)oc2c1)CCC3	none
Cc1ccc([C@@H]2CC(=O)[C@@H]3CN(S(=O)(=O)c4ccc(C)cc4)[C@H](c4ccccc4F)C[C@@H]3N2S(=O)(=O)c2ccc(C)cc2)cc1	none
Cc1c(CCOC(=O)C23CC4(C)CC(C)(CC(C)(C4)C2)C3)sc[n+]1CC(=O)c1ccccc1	M1 antag 32
O=[N+]([O-])c1ccc(CN2CCC(Cc3ccccc3)CC2)cc1	M1 antag 39
CCC1(c2ccc(F)cc2)NC(=O)N(CC(=O)N2c3ccccc3CC2C)C1=O (stereo not drawn)	CHRM1 agonist 26.9
COC(=O)c1ccc(NC(=O)Nc2ccc([N+](=O)[O-])cc2)cc1	M1 ag parental 15.9
NC1=NC2(CCN(Cc3ccccc3)CC2)n2c(nc3ccccc32)N1	CHO-K1 Ca antag 29
COc1ccccc1COc1cccn2c(N(C)C(=O)CCC3CCCC3)c(C)nc12	none
CN1CCCC(OC(=O)CCCCC(=O)OC2CCCN(C)C2)C1 (stereo not drawn)	CHO-K1 Ca antag 26.3
N#C/C(=C/c1ccc(N2CCCCC2)o1)C(=O)Nc1ccc(Cl)cc1	M1 antag 68, M1 ag parental 79, CHRM1 agonist 102, CHO-K1 Ca antag 36
C/C(=N\N1CCN(c2ccccc2)CC1)c1ccccc1O	none
CCNC(=O)C/C(C)=N/NC(=O)C12CC3CC(CC(C3)C1)C2	CHO-K1 Ca antag 24.2
COc1ccc(Cn2c(C(F)(F)F)ccc(C(N)=O)c2=O)cc1	none
